This is a sample that favours compounds with a hit; in the whole collection about 3% have one here.
CF NFkB block – blocks PAF-induced NF-kB reporter in cystic fibrosis cells | KKLEB NF-kB-GFP reporter, GFP fluorescence overnight | inhibition, % at 5 µM | actives 0.86% (n = 360,000);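 active = at least 50% inhibition at 5 µM, scaled per plate between neutral and stimulator controls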;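 note: PAF is a Pseudomonas aeruginosa culture filtrate used as stimulus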
KKLEB tox – CF airway cell cytotoxicity counter-screen; KKLEB CF airway cells viability, ATPlite luminescence, overnight; active compounds read low; cells stimulated with P. aeruginosa culture filtrate; activity change (cytotoxicity), % at 5 µM; actives 0.36% (n = 360,000); AID 602141;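 active = corrected activity change at or below -50% at 5 µM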
LMP1 NFkB inh – reduces LMP1-driven NF-kappaB luciferase signal | inhibition, % at 12.5 µM | actives 0.69% (n = 350,000) | AID 504558 | LMP1-induced NF-kappaB luciferase reporter cells, luminescence; in the data active = inhibition above about 41%
Peg3 prom inh – reduces Peg3 promoter-driven luciferase expression in HeLa; inhibition, % at 20 µM; HeLa PEG-Prom luciferase reporter, luminescence, overnight; actives 1.7% (n = 360,000);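 active = inhibition of at least 50% at 20 µM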
MITF TRPM1 inh – reduces MITF-dependent TRPM1 promoter luciferase signal | AID 488899 | actives 0.83% (n = 330,000) | inhibition, % at 12.5 µM | SK-MEL-5 TRPM1 promoter luciferase, 24 h;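 active = mean inhibition across replicates of 60% or more, whatever share of single replicates reaches that level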
HIF-2a inh – inhibitors of HIF-2a | actives 0.72% (n = 360,000) | inhibition, % at 18.8 µM | 786-0 RCC cells HIF-2a reporter, luciferase luminescence, overnight | AID 624352;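 active = inhibition of the luminescence signal of 40% or more relative to plate controls, in a single-dose primary screen at 18.75 µM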
Large screens that a line does not name were inactive; ! = not active in a repeat.

NCCNc1cc(N2CCCC2)ccc1[N+](=O)[O-]	none
Nc1ccn([C@@H]2O[C@H](CO)[C@@H](O)C2O)c(=O)n1 (some centres not stated)	LMP1 NFkB inh 47
O=c1ccc2c([nH]1)CCCCCCCCCC2	Peg3 prom inh 54
Cc1ccc(-c2ccc(/C=N/c3ncn[nH]3)o2)cc1Cl	LMP1 NFkB inh 59
COc1cccc(/C=N/Nc2nc3ccccc3[nH]2)c1O	LMP1 NFkB inh 83
CCNc1ncnc2c1cnn2C1CCCO1 (configuration not stated)	none
Cc1nc2c(ccc3nc(NC(=O)c4ccc5c(c4)OCCO5)sc32)s1	KKLEB tox -53
CCC(=O)c1ccc2c(c1)OCCO2	none
FC(F)(F)Oc1ccccc1C(c1nnnn1-c1ccc2c(c1)OCCO2)N1CCN(C/C=C/c2ccccc2)CC1 (configuration not stated)	none (no result: LMP1 NFkB inh, MITF TRPM1 inh)
Cc1cc(NCCCn2ccnc2)n2ncc(-c3ccc(Cl)cc3)c2n1	CF NFkB block 54.9, KKLEB tox -55.4
CCOc1ccc2c(c1)C(=NNC(=O)c1ccccn1)c1cc(OCC)ccc1-2	none
O=c1oc2ccccc2c(O)c1/C=N/c1ncccn1	none
CC(C)(C)S(=O)(=O)c1nc2ccccc2s1	none
CCOC(=O)C1(C)CCCN(C(=O)c2cccnc2)C1 (configuration not stated)	none (no result: LMP1 NFkB inh, MITF TRPM1 inh)
CSCCC(C(=O)NC1CCCC1)n1c(-c2ccccn2)nc2ccccc21 (configuration not stated)	none (no result: CF NFkB block, KKLEB tox, LMP1 NFkB inh, Peg3 prom inh, MITF TRPM1 inh)
NC(Cc1ccc(F)cc1)c1csc(Nc2nccc(C(F)(F)F)n2)n1 (configuration not stated)	none (no result: LMP1 NFkB inh, MITF TRPM1 inh)
O=C(/C=C/[C@H]1O[C@@H](n2ccc(=O)[nH]c2=O)[C@H](O)[C@@H]1O)N[C@@H](Cc1ccccc1)C(=O)O	none (no result: LMP1 NFkB inh, MITF TRPM1 inh)
O=C(/C=C/c1ccccc1O)c1ccco1	none
C/C(=N\OC(=O)c1ccc(Br)cc1)c1ccccn1	none
CCN(CC)C1CCN(C(=O)c2ccc(OC3CCN(C(=O)CCOC)CC3)cc2)C1 (configuration not stated)	none (no result: MITF TRPM1 inh)
CCc1nc2ccc(C(=O)NCc3ccc4c(c3)OCO4)cn2c1N(C)Cc1cccs1	none (no result: LMP1 NFkB inh, MITF TRPM1 inh)
CC1CCN(CCCNC(=O)c2cc3c(Cl)nc4ccccc4c3s2)CC1	Peg3 prom inh 53
O=C(Nc1ccccc1Cl)c1ccc(C(=O)Nc2ccccc2Cl)cc1	LMP1 NFkB inh 85
CCCCCc1cc(=O)oc2c(C(CCN(CC)CC)c3ccc(N(C)C)cc3)c(OC)cc(OC)c12 (configuration not stated)	Peg3 prom inh 99.6, MITF TRPM1 inh 88.9
COc1ccc(Br)cc1C(=O)Nc1cccc(-c2nnc(-c3ccco3)o2)c1	Peg3 prom inh 53.1
COc1cccc(CNCCc2c[nH]c3ccccc23)c1OCc1ccc(F)cc1	Peg3 prom inh 105
O=C(Nc1nnc([C@@H]2C[C@H](O)[C@@H](CO)O2)s1)c1cccc(OC(F)(F)F)c1	none (no result: LMP1 NFkB inh, MITF TRPM1 inh)
CC(OC(=O)CC1Sc2ccccc2NC1=O)C(=O)N(C)Cc1ccccc1 (configuration not stated)	none
Cc1ccc(N=Nc2ccc3ccccc3c2O)cc1	KKLEB tox -63
Clc1cccc(-c2nc3c4ccccc4ccn3c2CC2CCCCC2)c1	none (no result: LMP1 NFkB inh, MITF TRPM1 inh)
COc1cc(NS(=O)(=O)c2ccc(OC)c(OC)c2)cc(OC)c1	Peg3 prom inh 52.2
COc1ccc(Cn2c(O)c(C=Nc3ccccc3C(=O)O)c3ccccc3c2=O)cc1	LMP1 NFkB inh 43.5
C/C(NCCc1ccc(O)cc1)=C1/CCOC1=O	none (no result: MITF TRPM1 inh)
CC(NCC(O)COc1ccc2ccccc2c1)c1ccccc1 (configuration not stated)	Peg3 prom inh 65.9
CCc1nc2ccc(C(=O)N(CC)CCN(C)C)cn2c1N(CC)C(=O)NCCc1ccccc1	none (no result: LMP1 NFkB inh, MITF TRPM1 inh)
Cc1ccc(NC(=O)CNC(=O)CN2C(=O)c3ccccc3C2=O)cc1	none (no result: LMP1 NFkB inh, MITF TRPM1 inh)
CCCCN(CC)CCNC(=O)c1cc2c(=O)n(CC)c3ccccc3c2s1	none
COc1ccc(NC(=O)CN(C)C(=O)/C=C/c2ccc(S(=O)(=O)N3CCCCCC3)cc2)cc1	Peg3 prom inh 52.1
CC(C)N(C(=O)N1CCN(c2ccnc3cc(Cl)ccc23)CC1)C(C)C	Peg3 prom inh 54.3
COc1cc(CNCCc2c[nH]c3ccccc23)ccc1OCc1ccc(F)cc1	Peg3 prom inh 112
Cn1cnc(S(=O)(=O)N2CCCCC2c2cc(C(=O)NCc3ccc(F)cc3)no2)c1 (configuration not stated)	none (no result: LMP1 NFkB inh, MITF TRPM1 inh)
CCC(C)Sc1ccc(-c2nc3ccc(C)cn3c2NCc2ccccc2)cc1OC (configuration not stated)	Peg3 prom inh 88
O=Cc1ccc2c(c1)OCCOCCOCCOCCO2	none (no result: MITF TRPM1 inh)
CN(C)CCn1cnc2c(c1=N)C(c1ccccc1)c1ccc3ccccc3c1O2 (configuration not stated)	Peg3 prom inh 109, MITF TRPM1 inh 93
O=C(Nc1ccccn1)c1ccc(-c2ccccc2)cc1	KKLEB tox -55, LMP1 NFkB inh 47
O=C(/C=C/c1ccccc1F)c1cccc([N+](=O)[O-])c1	LMP1 NFkB inh 45.5
CC(=O)c1c(C)[nH]c(C(=O)Nc2nc(-c3ccc(Cl)cc3)cs2)c1C	none
COc1ccc(N(C(=O)Cc2cccs2)C(C(=O)NC2CCCC2)c2ccncc2)cc1 (configuration not stated)	none
CCCCNc1c(-c2ccc(OC)c(SC3CCCCC3)c2)nc2ccc(C)cn12	Peg3 prom inh 98
O=C(O)[C@@H]1[C@H]2C[C@H]3c4[nH]c5ccccc5c4CCN3C[C@@H]2CC[C@@H]1O	LMP1 NFkB inh 65
CSc1oc(-c2ccc(F)cc2)nc1S(=O)(=O)c1ccccc1	none
CCCCC(=O)N(C)c1c(C)nc2ccc(C(=O)Nc3cccc(NS(C)(=O)=O)c3)cn12	none (no result: LMP1 NFkB inh, MITF TRPM1 inh)
Cc1ccc(NC(=O)C2(C)CCN2C(=O)Cc2ccccc2Cl)cc1C (configuration not stated)	none (no result: LMP1 NFkB inh, MITF TRPM1 inh)
COc1ccc(C2c3c(ncn(CCN4CCOCC4)c3=N)Oc3ccc4ccccc4c32)cc1 (configuration not stated)	Peg3 prom inh 60
CC(C)CNc1ncnc2c1ncn2[C@H]1CN(C2CCCC2)C[C@@H](CO)O1	none (no result: LMP1 NFkB inh, MITF TRPM1 inh)
CCCCC(CC)COC(=O)CCCCC(=O)OCC(CC)CCCC (configuration not stated)	none
NC(=S)c1cc2ccc(O)cc2oc1=O	none
